# Laboratory results published in PubChem BioAssay (Tox21).
# “And” between values parts separate entries of the source, which are not always exact repeats. Equal entries are not always repeated. Results filed as inconclusive are left out. Where a call stands in place of a potency, no number is given. More than one record can exist for a structure, and the calls need not agree. The source made the active and inactive calls. Unless noted, the call rests on the fitted dose curve; in most records, active means well fitted curve in the direction sought with a large enough effect in the repeat runs; inconclusive means weak or mixed curves; inactive means no such curve, though single readings can be large; an effect the other way counts as inactive or inconclusive.
# Assays:
# [1] = molecular target: Progesterone receptor (Homo sapiens) (UniProt P06401); assay: qHTS assay to identify small molecule agonists of the progesterone receptor (PR) signaling pathway (AID 1346784; calls by dose curve; further: nearly all actives have a fitted effect of over 30% in size)
# Sequence of Progesterone receptor (Homo sapiens) (P06401 whole entry, looked up): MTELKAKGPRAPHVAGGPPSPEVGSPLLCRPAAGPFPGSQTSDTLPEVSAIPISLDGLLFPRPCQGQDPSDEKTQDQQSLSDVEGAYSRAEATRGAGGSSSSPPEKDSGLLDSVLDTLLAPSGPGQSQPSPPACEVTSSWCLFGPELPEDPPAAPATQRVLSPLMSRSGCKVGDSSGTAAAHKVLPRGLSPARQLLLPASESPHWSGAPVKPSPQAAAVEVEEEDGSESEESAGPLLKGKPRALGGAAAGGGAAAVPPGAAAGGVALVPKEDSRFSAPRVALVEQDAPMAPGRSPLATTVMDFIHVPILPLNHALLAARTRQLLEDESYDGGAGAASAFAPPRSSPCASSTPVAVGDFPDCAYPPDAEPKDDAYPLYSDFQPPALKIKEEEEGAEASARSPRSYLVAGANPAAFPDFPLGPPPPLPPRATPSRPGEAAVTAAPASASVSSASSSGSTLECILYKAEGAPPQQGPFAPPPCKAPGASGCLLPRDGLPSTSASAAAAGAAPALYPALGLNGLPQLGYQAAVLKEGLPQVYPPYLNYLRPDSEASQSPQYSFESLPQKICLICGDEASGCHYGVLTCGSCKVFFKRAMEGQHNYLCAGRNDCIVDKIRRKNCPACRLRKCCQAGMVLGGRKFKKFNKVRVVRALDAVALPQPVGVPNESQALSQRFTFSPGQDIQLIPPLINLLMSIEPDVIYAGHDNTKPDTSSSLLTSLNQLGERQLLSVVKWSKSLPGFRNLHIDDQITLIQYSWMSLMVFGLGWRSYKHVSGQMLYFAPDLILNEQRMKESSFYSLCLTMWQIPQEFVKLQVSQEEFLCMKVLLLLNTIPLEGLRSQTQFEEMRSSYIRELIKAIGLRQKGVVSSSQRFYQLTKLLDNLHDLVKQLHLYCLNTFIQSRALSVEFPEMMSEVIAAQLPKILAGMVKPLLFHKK
# How it was run: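 Seed PR-UAS-bla HEK 293T cells (2% charcoal-stripped FBS), incubate 6 hr at 37C; add compounds in DMSO, 16 hr at 37C; add LiveBLAzer B/G substrate, 2 hr RT; read fluorescence intensity.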
# [2] = molecular target: Progesterone receptor (Homo sapiens) (UniProt P06401); assay: qHTS assay to identify small molecule antagonists of the progesterone receptor (PR) signaling pathway (AID 1346795; active means well fitted inhibition curve with a large enough effect in the signal ratio in the repeat runs, not every such curve was filed as active; the % refers to the signal ratio; further: potency means the concentration at half of the fitted maximal effect)
# How it was run: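 Screening used a GripTite HEK293T line with PR-responsive UAS-beta-lactamase. Cells were challenged with compound in the presence of 1 nM R5020 final for 16 hr at 37C; B/G FRET substrate, 2 hr room temperature, fluorescence.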
# [3] = qHTS assay to identify small molecule antagonists of the progesterone receptor (PR) signaling pathway - cell viability counter screen (AID 1346798); further: series mostly up to about 92 µM; nearly all actives have a fitted effect of over 50% in size
# How it was run: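 Measures cytotoxicity in parallel with the PR antagonist reporter read: HEK293T PR-UAS-bla cells get compound and R5020 for 16 hr, and remaining viable cells are quantified by CellTiter-Glo luminescence.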
# [4] = qHTS assay to identify small molecule agonists of the TGF-beta/Smad signaling pathway - cell viability counter screen (AID 1346829); further: nearly all actives have a fitted effect of over 45% in size; further: potency means the concentration at half of the fitted maximal effect
# How it was run: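 CellTiter-Glo luminescence readout; SBE-bla HEK 293T cells, overnight plating, compound 5 hr at 37 C/5% CO2, then bla substrate 2 hr RT, then CellTiter-Glo 30 min RT.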
# [5] = qHTS assay to identify small molecule agonists of the TGF-beta/Smad signaling pathway (AID 1346859; active means well fitted activation curve with a large enough effect in the signal ratio in the repeat runs, not every such curve was filed as active; the % refers to the signal ratio; further: series mostly up to about 77 µM)
# How it was run: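 Beta-lactamase reporter activity downstream of Smad binding elements was measured in stably transfected HEK 293T cells; compounds were incubated for 5 hr, substrate for 2 hr at room temperature.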
# [6] = molecular target: Thyrotropin-releasing hormone receptor (Homo sapiens) (UniProt P34981); assay: qHTS assay to identify small molecule agonists of the thyrotropin-releasing hormone receptor (TRHR) signaling pathway (AID 1346891; calls by dose curve;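 further: HEK293 cells expressing TRHR with calcium dye readout; series mostly up to about 58 µM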)
# Sequence of Thyrotropin-releasing hormone receptor (Homo sapiens) (P34981 whole entry, looked up): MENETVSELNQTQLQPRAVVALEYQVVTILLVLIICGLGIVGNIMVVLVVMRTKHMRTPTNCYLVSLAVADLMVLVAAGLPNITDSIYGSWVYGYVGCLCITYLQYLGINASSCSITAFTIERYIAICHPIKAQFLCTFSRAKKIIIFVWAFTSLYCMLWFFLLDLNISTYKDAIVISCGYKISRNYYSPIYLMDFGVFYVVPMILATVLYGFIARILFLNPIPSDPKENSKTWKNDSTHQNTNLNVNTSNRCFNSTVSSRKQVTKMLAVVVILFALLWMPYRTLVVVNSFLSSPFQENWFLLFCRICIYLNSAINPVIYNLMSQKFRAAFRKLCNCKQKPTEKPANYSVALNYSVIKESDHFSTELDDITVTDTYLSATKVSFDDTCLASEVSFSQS
# How it was run: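 Overnight-plated (18 h, 37 °C, 5% CO2) TRHR-Hek293 cells; 2 h calcium dye at 37 °C; compound in DMSO; 3-min kinetic fluorescence read.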
# [7] = Human pregnane X receptor (PXR) small molecule agonists, qHTS cell viability counter screen (AID 1346977); further: nearly all actives have a fitted effect of over 50% in size; further: potency means the concentration at half of the fitted maximal effect
# How it was run: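 After a 5hr pre-incubation, PXR-Luc HepG2 cells received compounds plus positive control in DMSO and were kept 24hr at 37C. Cell viability was quantified by fluorescence from CellTiter-Fluor added for the final hour.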
# [8] = Caspase-3/7 induction in HepG2 cells by small molecules, qHTS assay (AID 1346978); further: nearly all actives have a fitted effect of over 15% in size
# How it was run: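 Wild-type HepG2 cells, 2,000/well, settled 5 hr at 37 C and 5% CO2, then compound-treated for 17 hr; caspase-3/7 activity read by luminescent Caspase-Glo 3/7 after 30 min at room temperature.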
# [9] = Caspase-3/7 induction in CHO-K1 cells by small molecules, qHTS cell viability counter screen (AID 1346979); further: nearly all actives have a fitted effect of over 35% in size; further: potency means the concentration at half of the fitted maximal effect
# How it was run: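 Multiplexed with Caspase-Glo 3/7 in CHO-K1 cells, this counter screen added CellTiter-Fluor after 16hr of compound exposure and recorded fluorescence 1hr later.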
# [10] = Caspase-3/7 induction in CHO-K1 cells by small molecules, qHTS assay (AID 1346980); further: nearly all actives have a fitted effect of over 15% in size
# How it was run: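 Wild-type CHO-K1 cells exposed to compounds for 17hr at 37 C, 5% CO2. Caspase-3/7 activity then measured by Caspase-Glo 3/7 luminescence after 30min at room temperature.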
# [11] = Caspase-3/7 induction in HepG2 cells by small molecules, qHTS cell viability counter screen (AID 1346981); further: nearly all actives have a fitted effect of over 30% in size; further: potency means the concentration at half of the fitted maximal effect
# How it was run: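 In this quantitative HTS counter screen, compounds delivered in DMSO were left on unmodified HepG2 cells for 16 hr at 37 C. Viability was then determined fluorometrically with CellTiter-Fluor, in parallel with caspase-3/7 induction in the same wells.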
# [12] = molecular target: Nuclear receptor subfamily 1 group I member 2 (Homo sapiens) (UniProt O75469); assay: Human pregnane X receptor (PXR) small molecule agonists, qHTS assay (AID 1346982); further: nearly all actives have a fitted effect of over 35% in size; further: potency means the concentration at half of the fitted maximal effect
# Sequence of Nuclear receptor subfamily 1 group I member 2 (Homo sapiens) (O75469 whole entry, looked up): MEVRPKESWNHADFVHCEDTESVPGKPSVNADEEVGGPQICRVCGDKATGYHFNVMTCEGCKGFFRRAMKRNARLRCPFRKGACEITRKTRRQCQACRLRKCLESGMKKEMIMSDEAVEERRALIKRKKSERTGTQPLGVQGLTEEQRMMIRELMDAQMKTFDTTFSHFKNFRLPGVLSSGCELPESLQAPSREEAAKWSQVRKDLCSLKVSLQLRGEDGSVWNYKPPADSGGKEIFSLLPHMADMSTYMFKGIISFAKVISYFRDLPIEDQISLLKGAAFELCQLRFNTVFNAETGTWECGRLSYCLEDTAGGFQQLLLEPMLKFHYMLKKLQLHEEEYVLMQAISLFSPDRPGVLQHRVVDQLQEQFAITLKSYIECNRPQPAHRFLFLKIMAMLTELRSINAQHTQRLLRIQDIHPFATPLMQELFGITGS
# How it was run: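 Reporter HepG2 cells expressing PXR-Luc are cultured in charcoal-stripped FBS (5%), treated with compounds for 24 hr at 37 C, and assayed by ONE-Glo luminescence after 30 min at room temperature.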
# [13] = molecular target: Cytochrome P450 2D6 (Homo sapiens) (UniProt P10635); assay: Cytochrome P450 Family 2 Subfamily D Member 6 (CYP2D6) small molecule antagonists: luciferase reporter qHTS assay (AID 1671196); further: nearly all actives have a fitted effect of over 50% in size; further: potency means the concentration at half of the fitted maximal effect
# Sequence of Cytochrome P450 2D6 (Homo sapiens) (P10635 whole entry, looked up): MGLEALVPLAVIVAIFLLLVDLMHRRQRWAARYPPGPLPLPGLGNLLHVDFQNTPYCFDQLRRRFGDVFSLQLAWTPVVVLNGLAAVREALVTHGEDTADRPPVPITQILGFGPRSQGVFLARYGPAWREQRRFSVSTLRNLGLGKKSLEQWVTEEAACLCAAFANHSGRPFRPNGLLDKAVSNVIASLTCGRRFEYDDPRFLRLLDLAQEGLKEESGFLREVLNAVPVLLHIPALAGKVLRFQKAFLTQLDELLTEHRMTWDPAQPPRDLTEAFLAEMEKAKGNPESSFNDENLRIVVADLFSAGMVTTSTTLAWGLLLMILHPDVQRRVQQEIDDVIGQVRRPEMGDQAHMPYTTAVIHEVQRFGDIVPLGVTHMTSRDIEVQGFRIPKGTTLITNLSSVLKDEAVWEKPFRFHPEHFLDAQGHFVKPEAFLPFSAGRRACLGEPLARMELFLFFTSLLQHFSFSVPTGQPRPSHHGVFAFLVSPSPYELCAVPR
# How it was run: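 Test chemicals meet CYP2D6 plus proluciferin substrate (10 min, RT); NADPH regenerating solution then drives turnover for 1 h. Detection reagent halts the reaction; luminescence measured after 20 min.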
# [14] = molecular target: Cytochrome P450 2C19 (Homo sapiens) (UniProt P33261); assay: Cytochrome P450 Family 2 Subfamily C Member 19 (CYP2C19) small molecule antagonists: luciferase reporter qHTS assay (AID 1671197); further: nearly all actives have a fitted effect of over 65% in size; further: potency means the concentration at half of the fitted maximal effect
# Sequence of Cytochrome P450 2C19 (Homo sapiens) (P33261 whole entry, looked up): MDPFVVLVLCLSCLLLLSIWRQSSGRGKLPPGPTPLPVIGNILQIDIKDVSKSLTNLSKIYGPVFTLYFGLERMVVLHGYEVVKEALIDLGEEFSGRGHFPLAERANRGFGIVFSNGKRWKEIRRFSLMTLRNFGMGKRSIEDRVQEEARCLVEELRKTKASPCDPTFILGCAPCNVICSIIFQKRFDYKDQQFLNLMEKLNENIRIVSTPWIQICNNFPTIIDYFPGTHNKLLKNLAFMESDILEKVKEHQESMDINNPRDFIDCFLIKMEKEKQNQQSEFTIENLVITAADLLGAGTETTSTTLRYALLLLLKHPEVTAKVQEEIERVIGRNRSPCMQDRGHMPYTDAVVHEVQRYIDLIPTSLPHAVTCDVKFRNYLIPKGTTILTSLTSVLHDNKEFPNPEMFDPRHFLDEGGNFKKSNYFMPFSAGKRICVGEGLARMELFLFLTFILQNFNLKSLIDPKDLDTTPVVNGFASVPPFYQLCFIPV
# How it was run: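 Enzyme-substrate mix with proluciferin substrate (P450-Glo CYP2C19 system) preincubated with compounds 10 min at room temperature; NADPH regeneration solution added, 37C for 1 h; detection reagent stops reaction, luminescence read after 20 min. Ketoconazole positive control.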
# [15] = qHTS assay to identify small molecule antagonists of the TGF-beta/Smad signaling pathway - cell viability counter screen (AID 1346824); further: nearly all actives have a fitted effect of over 50% in size
# How it was run: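 SBE-bla HEK 293T cells, incubated overnight, then compound plus 0.25 ng/mL TGF-beta1 (stock added) for 5 hr at 37 C. Viability was read in the same wells by CellTiter-Glo luminescence after 30 min at room temperature.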
# [16] = molecular target: Thyrotropin-releasing hormone receptor (Homo sapiens) (UniProt P34981); assay: qHTS assay to identify small molecule antagonists of the thyrotropin-releasing hormone receptor (TRHR) signaling pathway (AID 1346877; active means well fitted inhibition curve with a large enough effect in the repeat runs, not every such curve was filed as active; further: series mostly up to about 51 µM)
# How it was run: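 Kinetic fluorescence (3 min, 1 s resolution) following stimulation with TRH at 1 nM final; HEK293 cells bearing human TRHR; 5 min compound preincubation at RT; concentration-response over 15 points, triplicates.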
# [17] = qHTS assay to identify small molecule agonists of the progesterone receptor (PR) signaling pathway - cell viability counter screen (AID 1346799; calls by dose curve; further: nearly all actives have a fitted effect of over 45% in size)
# How it was run: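 Using the same plates as the PR reporter screen, HEK293T PR-UAS-bla cells received compounds for 16 hr at 37C and were then lysed with CellTiter-Glo; luminescence was read 30 min later at room temperature.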
# [18] = molecular target: Nuclear receptor subfamily 1 group I member 2 (Rattus norvegicus) (UniProt Q9R1A7); assay: Rat pregnane X receptor (rPXR) activation by small molecules, qHTS assay (AID 1346983); settings: rPXR luciferase reporter cells, One-Glo luminescence, 24 h; max activation: stronger effect = higher value; further: nearly all actives have a fitted effect of over 20% in size
# Sequence of Nuclear receptor subfamily 1 group I member 2 (Rattus norvegicus) (Q9R1A7 whole entry, looked up): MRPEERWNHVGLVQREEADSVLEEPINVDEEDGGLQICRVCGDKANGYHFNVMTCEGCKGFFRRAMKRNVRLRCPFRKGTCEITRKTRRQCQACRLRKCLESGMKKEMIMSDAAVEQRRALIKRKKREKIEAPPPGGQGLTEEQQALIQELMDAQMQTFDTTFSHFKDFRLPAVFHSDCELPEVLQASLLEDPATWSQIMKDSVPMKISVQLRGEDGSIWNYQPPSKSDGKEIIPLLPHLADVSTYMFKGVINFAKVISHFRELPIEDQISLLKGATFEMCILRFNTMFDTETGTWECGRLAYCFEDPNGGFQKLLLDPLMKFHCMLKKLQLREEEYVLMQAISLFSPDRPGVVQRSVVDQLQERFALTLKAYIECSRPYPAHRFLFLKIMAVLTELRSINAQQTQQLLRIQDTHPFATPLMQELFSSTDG
# How it was run: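 Cell-based rPXR activation assay: rPXR cells, 2,000 per well, rested 5hr at 37 C, then exposed to compounds in DMSO for 24 hr at 37 C. Luciferase activity read by One-Glo luminescence after 30 min at room temperature.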
# [19] = molecular target: Nuclear receptor subfamily 1 group I member 2 (Homo sapiens) (UniProt O75469); assay: CYP3A4 induction through human pregnane X receptor (PXR) by small molecules, qHTS assay (AID 1346984); further: nearly all actives have a fitted effect of over 40% in size
# How it was run: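 Induction measured in HepG2-based DPX-2 cells co-expressing human PXR and a CYP3A4 promoter-driven luciferase. After a 24-hour compound exposure, cells received CYP3A4 luciferin substrate at 3uM final for 3 hours, and light output was then recorded.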
# [20] = molecular target: Nuclear receptor subfamily 1 group I member 2 (Homo sapiens) (UniProt O75469); assay: Human pregnane X receptor (PXR) activation by small molecules, qHTS assay (AID 1346985); further: nearly all actives have a fitted effect of over 40% in size
# How it was run: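 DPX-2 cells (HepG2 co-transfected with a PXR response element and a CYP3A4-promoter luciferase construct) were seeded at 2,000 per well, rested 5 hr at 37C, then exposed to DMSO-dissolved compounds for 24 hr. Activation was read as luciferase luminescence.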
SMILES,Potency [1],Potency [2],Potency [3],Potency [4],Potency [5],Potency [6],Potency [7],Potency [8],Potency [9],Potency [10],Potency [11],Potency [12],Potency [13],Potency [14],Potency [15],Potency [16],Potency [17],max activation [18],Potency [19],Potency [20]
O=C1C=CC(=O)N1c1ccc(Cc2ccc(N3C(=O)C=CC3=O)cc2)cc1,inactive,inactive,inactive,61.6 µM (active),inactive,inactive,61.1 µM (active),inactive,6.11 µM (active),inactive,68.6 µM (active),4.86 µM (active),inactive,7.96 µM (active),–,–,–,–,–,–
CCCCCCCCCCCCCCCC(=O)OC[C@H](O)[C@H]1OC(=O)C(O)=C1O,inactive,inactive,–,inactive,inactive,inactive,inactive,inactive,–,inactive,inactive,inactive,inactive,79.6 µM (active),inactive,inactive,–,–,–,–
O=C(c1ccc(O)cc1O)c1ccc(O)cc1O,inactive,10.9 µM (active),–,inactive,inactive,inactive,–,inactive,–,inactive,inactive,61.2 µM (active) and 43.3 µM (active),7.98 µM (active) and 11.2 µM (active),28.3 µM (active) and 22.4 µM (active),inactive,inactive,inactive,–,–,–
CC(C)(C)C(=O)OCOC(=O)[C@@H]1N2C(=O)[C@@H](NC(=O)[C@H](N)c3ccccc3)[C@H]2SC1(C)C,inactive,inactive,–,inactive,inactive,inactive,inactive,inactive,–,inactive,inactive,–,inactive,inactive,inactive,inactive,inactive,-1.52% (inactive),inactive,inactive
NC(=NCCCCCCN=C(N)/N=C(\N)Nc1ccc(Cl)cc1)/N=C(\N)Nc1ccc(Cl)cc1,inactive,inactive and 55.5 µM (active),inactive,35.3 µM (active) and 48.7 µM (active) and inactive,inactive,–,–,inactive,24.2 µM (active) [middle of 5 runs],inactive,–,2.41 µM (active) and inactive,–,22.3 µM (active) [middle of 5 runs],–,–,–,–,–,–
CCCCN(CCCC)C(=O)N(CCCC)CCCC,inactive,inactive,–,inactive,inactive,–,inactive,inactive,inactive,inactive,inactive,inactive,–,inactive,inactive,–,inactive,–,–,–
Cc1cc(O)c(Cl)c(C)c1Cl,inactive,inactive,–,inactive,inactive,–,inactive,inactive,inactive,inactive,inactive,–,inactive,56.4 µM (active),inactive,inactive,inactive,–,–,–
